Data reported in PMC7862700, “An all-to-all approach to the identification of sequence-specific readers for epigenetic DNA modifications on cytosine”.

Assays:
Assay in all cases: DAPPL (digital affinity profiling via proximity ligation, sequencing); 10 mM Tris-HCl pH 7.5, 50 mM NaCl, 1 mM DTT, 4% glycerol, room temperature, 30 min; GST-TFs on glutathione beads, 16-mer random dsDNA library, 0.1% formaldehyde crosslink after washing; high values mean tight binding
Conditions in all cases: protein: recombinant; tags: N-terminal GST; dsDNA, one strand shown
[1] = molecular target: T1, FLI1 (Homo sapiens, UniProt Q01543 1-452)
T1 sequence: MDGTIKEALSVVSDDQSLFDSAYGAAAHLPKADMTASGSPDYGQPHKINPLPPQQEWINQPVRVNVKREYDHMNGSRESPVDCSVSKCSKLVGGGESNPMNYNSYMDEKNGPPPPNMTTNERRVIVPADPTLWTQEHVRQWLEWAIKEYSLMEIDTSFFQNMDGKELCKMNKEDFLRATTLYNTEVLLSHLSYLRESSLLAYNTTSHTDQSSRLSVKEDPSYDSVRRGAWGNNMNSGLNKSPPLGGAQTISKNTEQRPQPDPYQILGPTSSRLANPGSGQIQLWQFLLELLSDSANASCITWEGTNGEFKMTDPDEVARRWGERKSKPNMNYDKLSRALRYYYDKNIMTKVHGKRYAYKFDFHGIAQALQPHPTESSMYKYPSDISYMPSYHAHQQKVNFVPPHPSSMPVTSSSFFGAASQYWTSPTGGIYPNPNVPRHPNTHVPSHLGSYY
Procedure, shortened: (§1)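 Beads coated with glutathione captured GST-fused human transcription factors that had been expressed in yeast, and the factors were then given DNA barcodes and pooled with a tag-only sample. The pools were incubated with 200 nmole of a random double-stranded 16-mer DNA library in Tris/NaCl/DTT/glycerol buffer for 30 min at room temperature, washed, crosslinked with 0.1% formaldehyde and proximity-ligated with BsaI/T4 ligase at 37 °C for 1 h. PCR amplification and Illumina NextSeq500 sequencing came last. Binding signal is each hexamer's read frequency for a factor divided by its frequency for the tag-only sample.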

[2] = molecular target: T2, ELK1 (Homo sapiens, UniProt P19419 1-428)
T2 sequence: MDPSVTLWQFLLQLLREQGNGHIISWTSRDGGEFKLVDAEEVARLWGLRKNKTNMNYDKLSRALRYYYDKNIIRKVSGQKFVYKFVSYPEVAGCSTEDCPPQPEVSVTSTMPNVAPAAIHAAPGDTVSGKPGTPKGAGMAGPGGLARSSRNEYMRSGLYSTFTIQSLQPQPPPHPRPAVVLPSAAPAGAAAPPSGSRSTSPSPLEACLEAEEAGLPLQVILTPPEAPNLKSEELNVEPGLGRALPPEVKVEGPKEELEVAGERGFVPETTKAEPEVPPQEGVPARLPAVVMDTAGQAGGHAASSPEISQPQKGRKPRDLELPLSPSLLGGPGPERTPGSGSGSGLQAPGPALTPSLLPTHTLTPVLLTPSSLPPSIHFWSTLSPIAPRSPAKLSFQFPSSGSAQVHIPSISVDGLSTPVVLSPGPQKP
Procedure, shortened: as §1

[3] = molecular target: T3, GABPA (Homo sapiens, UniProt Q06546 1-454)
T3 sequence: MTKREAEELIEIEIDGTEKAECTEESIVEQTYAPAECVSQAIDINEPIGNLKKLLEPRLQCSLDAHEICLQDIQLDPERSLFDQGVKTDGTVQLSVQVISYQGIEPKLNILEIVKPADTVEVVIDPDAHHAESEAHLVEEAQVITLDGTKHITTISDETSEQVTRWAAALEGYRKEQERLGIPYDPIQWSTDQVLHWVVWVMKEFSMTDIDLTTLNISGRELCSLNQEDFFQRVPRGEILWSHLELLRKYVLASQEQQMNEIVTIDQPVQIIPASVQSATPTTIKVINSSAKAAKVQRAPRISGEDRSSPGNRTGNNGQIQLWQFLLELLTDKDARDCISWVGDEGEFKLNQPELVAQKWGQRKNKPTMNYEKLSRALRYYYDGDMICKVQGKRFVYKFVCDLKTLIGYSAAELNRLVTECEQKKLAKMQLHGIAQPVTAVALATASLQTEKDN
Procedure, shortened: as §1

[4] = molecular target: T4, ERG (Homo sapiens, UniProt P11308 1-479)
T4 sequence: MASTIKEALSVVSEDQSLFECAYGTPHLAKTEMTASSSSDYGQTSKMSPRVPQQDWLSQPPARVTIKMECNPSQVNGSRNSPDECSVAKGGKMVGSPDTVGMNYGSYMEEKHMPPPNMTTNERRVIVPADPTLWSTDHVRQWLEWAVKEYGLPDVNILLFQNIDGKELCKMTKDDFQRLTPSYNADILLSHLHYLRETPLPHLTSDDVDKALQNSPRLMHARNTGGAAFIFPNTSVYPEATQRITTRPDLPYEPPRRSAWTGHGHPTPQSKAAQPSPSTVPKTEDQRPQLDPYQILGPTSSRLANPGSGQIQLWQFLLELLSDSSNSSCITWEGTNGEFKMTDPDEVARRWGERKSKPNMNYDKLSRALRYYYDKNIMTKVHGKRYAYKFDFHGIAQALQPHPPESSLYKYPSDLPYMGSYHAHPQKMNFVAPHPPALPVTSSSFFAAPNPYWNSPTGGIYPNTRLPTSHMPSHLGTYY
Procedure, shortened: as §1

[5] = molecular target: ELF1 (Homo sapiens, UniProt P32519 1-619)
Sequence of ELF1 (P32519 whole entry): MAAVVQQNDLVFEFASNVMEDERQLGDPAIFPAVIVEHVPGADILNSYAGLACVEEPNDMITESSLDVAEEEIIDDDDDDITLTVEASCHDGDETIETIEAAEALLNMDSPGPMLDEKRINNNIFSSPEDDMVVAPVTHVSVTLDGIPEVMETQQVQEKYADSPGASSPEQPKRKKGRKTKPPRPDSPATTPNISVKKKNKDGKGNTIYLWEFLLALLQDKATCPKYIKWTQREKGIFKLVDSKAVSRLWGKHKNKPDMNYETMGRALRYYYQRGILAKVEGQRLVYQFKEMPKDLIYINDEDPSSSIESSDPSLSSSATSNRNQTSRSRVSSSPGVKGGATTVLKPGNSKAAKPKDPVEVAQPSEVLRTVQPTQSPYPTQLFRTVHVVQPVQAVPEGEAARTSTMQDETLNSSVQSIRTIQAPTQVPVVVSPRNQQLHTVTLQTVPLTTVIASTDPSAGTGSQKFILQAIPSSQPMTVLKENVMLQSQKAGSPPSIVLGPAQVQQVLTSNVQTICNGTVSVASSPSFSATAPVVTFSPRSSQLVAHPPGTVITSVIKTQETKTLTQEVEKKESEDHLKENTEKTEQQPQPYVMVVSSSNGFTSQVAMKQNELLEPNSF
Procedure, shortened: as §1

[6] = molecular target: T5, EHF (Homo sapiens, UniProt Q9NZC4 1-300)
T5 sequence: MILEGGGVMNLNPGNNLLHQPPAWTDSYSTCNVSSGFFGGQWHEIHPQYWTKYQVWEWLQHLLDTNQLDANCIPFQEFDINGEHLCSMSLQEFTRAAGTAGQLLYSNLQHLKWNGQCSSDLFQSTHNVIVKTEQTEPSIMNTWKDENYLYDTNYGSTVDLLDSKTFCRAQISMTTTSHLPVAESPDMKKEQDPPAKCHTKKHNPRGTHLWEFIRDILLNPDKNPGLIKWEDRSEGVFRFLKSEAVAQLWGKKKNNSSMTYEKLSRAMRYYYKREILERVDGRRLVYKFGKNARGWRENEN
Procedure, shortened: as §1

[7] = molecular target: SPI1 (Homo sapiens, UniProt P17947 1-270)
Procedure, shortened: as §1

[8] = molecular target: SPIB (Homo sapiens, UniProt Q01892 1-262)
Sequence of SPIB (Q01892 whole entry): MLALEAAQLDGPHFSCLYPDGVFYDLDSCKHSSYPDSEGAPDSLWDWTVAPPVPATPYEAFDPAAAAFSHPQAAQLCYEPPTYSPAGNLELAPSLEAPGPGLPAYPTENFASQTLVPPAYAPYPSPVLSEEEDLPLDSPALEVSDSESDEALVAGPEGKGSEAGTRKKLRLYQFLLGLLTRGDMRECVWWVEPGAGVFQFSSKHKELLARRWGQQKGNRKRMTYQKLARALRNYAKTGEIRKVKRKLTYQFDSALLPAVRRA
Procedure, shortened: as §1

[9] = molecular target: T6, ELK3 (Homo sapiens, UniProt P41970 1-407)
T6 sequence: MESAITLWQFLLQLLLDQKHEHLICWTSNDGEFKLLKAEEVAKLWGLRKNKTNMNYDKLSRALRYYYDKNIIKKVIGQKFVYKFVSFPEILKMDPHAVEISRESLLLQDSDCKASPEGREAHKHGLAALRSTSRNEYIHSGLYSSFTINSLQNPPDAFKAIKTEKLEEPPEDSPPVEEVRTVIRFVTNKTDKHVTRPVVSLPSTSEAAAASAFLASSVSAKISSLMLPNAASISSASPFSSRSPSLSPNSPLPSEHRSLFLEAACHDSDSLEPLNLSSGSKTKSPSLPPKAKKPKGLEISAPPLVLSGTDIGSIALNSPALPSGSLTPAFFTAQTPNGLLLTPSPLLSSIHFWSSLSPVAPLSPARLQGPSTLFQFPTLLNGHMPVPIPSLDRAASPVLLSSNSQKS
Procedure, shortened: as §1

## CTTCTC
[1]
  binding signal: 1.38 fold enrichment (6-mer frequency, TF over GST control)
[2]
  binding signal: 1.39 fold enrichment (6-mer frequency, TF over GST control)
[3]
  binding signal: 1.39 fold enrichment (6-mer frequency, TF over GST control)
[4]
  binding signal: 1.3 fold enrichment (6-mer frequency, TF over GST control)
[5]
  binding signal: 1.41 fold enrichment (6-mer frequency, TF over GST control)
[6]
  binding signal: 1.37 fold enrichment (6-mer frequency, TF over GST control)
[7]
  binding signal: 1.4 fold enrichment (6-mer frequency, TF over GST control)
[8]
  binding signal: 1.34 fold enrichment (6-mer frequency, TF over GST control)
[9]
  binding signal: 1.39 fold enrichment (6-mer frequency, TF over GST control)
